The values that follow come from PubChem BioAssay (NCI).

SMILES strings stand for the structures. About 83,000 compounds went through this panel and 20% of them were active in at least one assay; those are over-represented in the sample as a whole.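 Negative percent growth values reflect cell death: -40 means 40% of the cells present at the start died, and -100 means all died.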 Unmarked numbers belong to inactive results. Activity calls are given as the source filed them. The calls were made as follows: active = growth percent below 10; inactive = the rest.

Among the test systems are NCI-H23 lung; NCI-H226 lung; NCI-H322M lung; HOP-62 NSCLC; NCI-H460 lung; HOP-92 NSCLC; NCI-H522 lung; A549/ATCC NSCLC; 786-0 renal; COLO 205 colon.
What all share (assay): NCI-60 one-dose screen, 48 h (100 = growth as untreated, 0 = no growth, -100 = all killed)
What all share (conditions): 10 µM unless noted

Consider `CC1CC2Oc3ccc(Cl)cc3C(=O)N2O1` (stereo not given), for which the growth in the experiment on NCI-H23 lung was 99.5%; with NCI-H226 lung, 99.3%; with NCI-H322M lung, 126%; in the experiment on HOP-62 NSCLC it was 101%; in the experiment with NCI-H460 lung it was 108%; with HOP-92 NSCLC, 86.4%. For the same compound, the growth with NCI-H522 lung is 108%; in the experiment on A549/ATCC NSCLC, 98%; with 786-0 renal it was 104%; in the experiment with COLO 205 colon, 108%.
On to `c1ccc2cc3nc4cc5ccccc5cc4nc3cc2c1`, for which the growth in the experiment with NCI-H23 lung is 88.8%; with NCI-H226 lung, 97.3%; in the experiment with NCI-H322M lung, 109%; with HOP-62 NSCLC it was 83.5%; with NCI-H460 lung it was 99.8%; with HOP-92 NSCLC it was 94.3%. Also, the growth is 99% in the experiment on NCI-H522 lung, 88.4% with A549/ATCC NSCLC, 108% in the experiment on 786-0 renal and 77.7% in the experiment with COLO 205 colon.
Consider `O=c1[nH]nc(-c2ccccc2)c2c(-c3ccccc3)onc12`, for which the growth was 50.4% in the experiment on NCI-H23 lung; 55.4% in the experiment with NCI-H226 lung; 59.8% with NCI-H322M lung; 34.4% with HOP-62 NSCLC; 17% in the experiment on NCI-H460 lung; -6.41% (active) in the experiment on HOP-92 NSCLC. Further, the growth with NCI-H522 lung is -22.5% (active); in the experiment on A549/ATCC NSCLC it was 58.5%; in the experiment on 786-0 renal it was 45%; in the experiment on COLO 205 colon, 11.3%.
In the case of `CCCCCCCCCCCCCCCCCC1=NCCN1CCOC1=C(Cl)C(=O)c2ccccc2C1=O`, the growth was 79.4% in the experiment with NCI-H23 lung; 100% in the experiment on NCI-H226 lung; 80.5% in the experiment with NCI-H322M lung; 82.6% in the experiment on HOP-62 NSCLC; 98.3% in the experiment on NCI-H460 lung; 46.4% with HOP-92 NSCLC. Also, the growth in the experiment on NCI-H522 lung was 13.8%; in the experiment with A549/ATCC NSCLC, 95.3%; with 786-0 renal it was 98.3%; in the experiment on COLO 205 colon, 41.2%.
For `c1cc2ccc3cc2cc1CNCCOCCNCc1ccc2ccc(cc2c1)CNCCOCCNC3`, the growth was -52.6% (active) with NCI-H23 lung; -29.4% (active) in the experiment with NCI-H226 lung; -10.7% (active) with NCI-H322M lung; -10.2% (active) in the experiment with HOP-62 NSCLC; -9.48% (active) in the experiment with NCI-H460 lung; -31.5% (active) with HOP-92 NSCLC. Further, the growth with NCI-H522 lung was -61.6% (active); in the experiment on A549/ATCC NSCLC, 0.178% (active); with 786-0 renal, 43.5%; in the experiment with COLO 205 colon, -53.2% (active).
`COc1cc2c(cc1-c1c(C)noc1C)ncc1nc(C3CCC(F)(F)CC3)n(C3CCC(OC(F)F)CC3)c12` (stereo not given): the growth is 68.3% in the experiment with NCI-H23 lung; 66.7% in the experiment on NCI-H226 lung; 47.7% with NCI-H322M lung; 37.1% in the experiment on HOP-62 NSCLC; 62.6% in the experiment on NCI-H460 lung; 12.9% in the experiment with HOP-92 NSCLC. In addition, the growth in the experiment with NCI-H522 lung was 12.5%; in the experiment on A549/ATCC NSCLC it was 64.1%; in the experiment with 786-0 renal, 53.4%; in the experiment with COLO 205 colon, 28.4%.
Regarding `CN(Cc1cnc2nc(N)nc(N)c2n1)c1ccc(C(=O)N[C@@H](CCc2nn[nH]n2)c2nn[nH]n2)cc1`, the growth in the experiment with NCI-H23 lung was 40.8%; in the experiment with NCI-H226 lung it was 85.4%; with NCI-H322M lung, 66%; in the experiment on HOP-62 NSCLC it was 32.7%; in the experiment with NCI-H460 lung, 19.4%; with HOP-92 NSCLC, 93.2%. Moreover, the growth is 40.9% with NCI-H522 lung, 22.9% with A549/ATCC NSCLC, 26.8% with 786-0 renal and 49.3% in the experiment on COLO 205 colon.
For the compound `Cc1ccc(-c2cc(-c3cccnc3)[nH]c(=O)c2C#N)cc1`, the growth is 103% with NCI-H23 lung; 99.2% in the experiment on NCI-H226 lung; 103% in the experiment with NCI-H322M lung; 107% with HOP-62 NSCLC; 107% with NCI-H460 lung; 97.9% in the experiment on HOP-92 NSCLC. The growth with NCI-H522 lung is 94%; with A549/ATCC NSCLC it was 102%; with 786-0 renal it was 101%; with COLO 205 colon it was 118%.
With `COC(=O)c1c2c(c(C)[n+]([O-])c1C)C(=O)C(NCc1ccc(F)cc1)=CC2=O`, the growth in the experiment on NCI-H23 lung was 31%; with NCI-H226 lung it was 81.6%; in the experiment on NCI-H322M lung, 15.9%; in the experiment with HOP-62 NSCLC, 48.2%; with NCI-H460 lung, 11.5%; in the experiment on HOP-92 NSCLC it was 42.5%. The growth with NCI-H522 lung was -11.6% (active); with A549/ATCC NSCLC, 4.34% (active); with 786-0 renal, 48.7%; in the experiment with COLO 205 colon, -49.8% (active).
Regarding `O=[N+]([O-])c1ccc(Sc2cccc[n+]2[O-])c2nonc12`, the growth was 73.2% with NCI-H23 lung; 102% in the experiment on NCI-H226 lung; 104% in the experiment with NCI-H322M lung; 101% with HOP-62 NSCLC; 56.8% with NCI-H460 lung; 96.4% in the experiment on HOP-92 NSCLC. The growth was -70.8% (active) in the experiment with NCI-H522 lung, 59% with A549/ATCC NSCLC, 92.6% in the experiment on 786-0 renal and -67.3% (active) in the experiment with COLO 205 colon.
Consider `Cc1ccc(C(=O)CSc2nc(-c3ccc(Br)cc3)c(C#N)c(=O)[nH]2)cc1`, for which the growth in the experiment with NCI-H23 lung is 92.6%; in the experiment on NCI-H226 lung it was 101%; with NCI-H322M lung it was 100%; in the experiment with HOP-62 NSCLC, 89.1%; in the experiment with NCI-H460 lung it was 102%; in the experiment with HOP-92 NSCLC, 92.2%. The growth in the experiment with NCI-H522 lung was 90%; with A549/ATCC NSCLC it was 101%; in the experiment on 786-0 renal, 98.7%; in the experiment on COLO 205 colon, 102%.
`CC1CC(C(C)(C)C)C(=O)C(C(C)(C)C)C1` (stereo not given): the growth in the experiment on NCI-H23 lung was 109%; in the experiment on NCI-H226 lung, 98.8%; in the experiment on NCI-H322M lung it was 107%; in the experiment with HOP-62 NSCLC, 105%; in the experiment with NCI-H460 lung it was 108%; in the experiment on HOP-92 NSCLC, 85%. Further, the growth was 90.8% with NCI-H522 lung, 100% in the experiment on A549/ATCC NSCLC, 100% with 786-0 renal and 115% in the experiment on COLO 205 colon.
For the compound `C=C(C)[C@@H]1CC=C2c3sc(-c4ccc(C)cc4)nc3C[C@@H](C)[C@]2(C)C1`, the growth was 112% with NCI-H23 lung; 101% with NCI-H226 lung; 101% in the experiment with NCI-H322M lung; 102% with HOP-62 NSCLC; 114% with NCI-H460 lung; 103% in the experiment on HOP-92 NSCLC. Moreover, the growth was 95.7% in the experiment on NCI-H522 lung, 95.3% in the experiment on A549/ATCC NSCLC, 109% in the experiment on 786-0 renal and 108% in the experiment on COLO 205 colon.
As to `O=c1[nH]ccc2nc(N3CCC(O)CC3)nc(Nc3ccc(N4CCOCC4)cc3)c12`, the growth with NCI-H23 lung was 58.2%; with NCI-H226 lung it was 45.7%; in the experiment with NCI-H322M lung, 83.7%; with HOP-62 NSCLC, 97.2%; in the experiment with NCI-H460 lung, 36.2%; with HOP-92 NSCLC it was 2.14% (active). Moreover, the growth was 75.1% with NCI-H522 lung, 29.8% in the experiment on A549/ATCC NSCLC, 77.2% in the experiment on 786-0 renal and -1.79% (active) with COLO 205 colon.
For the compound `O=C(NCCc1ccc(O)c(O)c1)C12CC3CC(CC(C3)C1)C2`, the growth was 84.9% in the experiment with NCI-H23 lung; 93.7% in the experiment on NCI-H226 lung; 114% in the experiment with NCI-H322M lung; 74.3% in the experiment on HOP-62 NSCLC; 110% with NCI-H460 lung; 65.5% with HOP-92 NSCLC. In addition, the growth was 9.83% (active) in the experiment with NCI-H522 lung, 105% in the experiment with A549/ATCC NSCLC, 87.9% in the experiment with 786-0 renal and 90% with COLO 205 colon.
